Screening data as filed in PubChem.
An excerpt weighted towards active compounds, which were near 0.36% of everything screened.
IMPase Li inh: IMPase inhibition in cells with lithium potentiation. CHO-M1 cells, IP1 TR-FRET (IP-One), carbachol + lithium. Potency, µM (highest dose often 59.4 µM), inactives show at the highest dose activity, negative = IMPase inhibition, actives largely listed as inhibitors. 210,000 compounds, 0.35% hits; active means well fitted inhibition curve with a large enough effect; inconclusive means small, poorly fitted or top-dose-only effect; inactive means no such curve, though single readings can be large or run the other way;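 further: IP1 builds up when IMPase is blocked and the TR-FRET signal falls; potency means the concentration at half of the fitted maximal effect; plate controls were basal vehicle for no effect and high inhibitor control for full effect; nearly all actives have a fitted effect of over 50% in size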
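Test compounds were applied to CHO-M1 cells previously cultured for 16–30 h at 2000 per well. A small lithium amount accompanied them; after 30 min at 37C, IP1 was quantified by TR-FRET.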
IMPase cell inh: membrane-permeable compound that blocks inositol monophosphatase. P97697. inhibition (IP1 accumulation), % at 46.1 µM. CHO-M1 cells, IP1 accumulation, HTRF TR-FRET ratio. 120,000 tested, under 10 active; active means well fitted curve in the direction sought with a large enough effect in the signal ratio, not every such curve was filed as active; inconclusive means small, poorly fitted or top-dose-only effect, or a change in a side signal; inactive means no such curve, though single readings can be large or run the other way; the % refers to the signal ratio;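 further: cells stimulated with carbachol in lithium chloride buffer; plate controls were DMSO basal wells for no effect and reference inhibitor wells for full effect; higher means more IMPase inhibition seen as more IP1 and lower FRET ratio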
Target sequence (P97697 whole entry, looked up): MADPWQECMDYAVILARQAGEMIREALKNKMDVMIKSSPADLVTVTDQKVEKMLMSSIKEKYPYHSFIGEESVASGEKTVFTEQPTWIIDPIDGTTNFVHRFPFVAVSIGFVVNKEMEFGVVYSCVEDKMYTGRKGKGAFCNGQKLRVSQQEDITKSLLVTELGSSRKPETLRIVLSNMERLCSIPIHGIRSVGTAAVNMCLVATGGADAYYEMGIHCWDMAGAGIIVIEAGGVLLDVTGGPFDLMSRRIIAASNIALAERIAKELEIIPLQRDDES
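In this qHTS, compounds (final up to 46 uM) act on CHO-M1 cells that are then activated through the M1 receptor with carbachol, in pH 7.4 buffer containing 50 mM LiCl, for 30 min. IP1 accumulation is quantified by the IP-One immunoassay.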
Active calls of the source: *; ? = inconclusive; . = no result given; [ ] = remark or other dose.

SMILES	IMPase Li inh	IMPase cell inh
CC(C)(CO)[C@H](O)C(=O)NCCCO	-12%	-14[20.6 µM]
CC(=O)[C@]1(O)CC[C@@H]2[C@H]3C[C@@H](C)C4=CC(=O)CC[C@@]4(C)C3[C@@H](O)C[C@]21C (some centres undefined)	3%	.
O=C(c1cc2c(s1)-c1ccccc1OC2)N1CCN(c2ccccn2)CC1	10µM*	?
COc1ccc2c(C)cc(SCC(=O)Nc3ccc(Cl)cn3)nc2c1	8.9µM*	.
COc1cccc(-n2nc3c(=S)[nH]nc(C)c3c2C)c1	?	-14
O=C(Nc1c(C(=O)Nc2cccc(F)c2)oc2ccccc12)c1ccc2c(c1)OCO2	14µM*	1
CCOc1ccc(C(CC(=O)O)NC(=O)c2ccco2)cc1 (centres undefined)	3%	-6
CC(Cc1n[nH]c(=S)o1)c1ccccc1 (centres undefined)	6%	.
C[C@@]12C[C@H](O)C3[C@H](CCC4=CC(=O)CC[C@]43C)[C@H]1CC[C@@H]2c1csc(-c2ccccc2)n1 (some centres undefined)	10%	.
C=CCn1c(=NC(=O)c2sc3ccccc3c2Cl)sc2cc(S(N)(=O)=O)ccc21	10µM*	.
N#Cc1sc2nc(-c3cccs3)cc(-c3ccc(Cl)cc3)c2c1N	10µM*	?
C[C@]12CC[C@H](O)CC1=CC[C@H]1[C@@H]2CC[C@@]2(C)C(N(CCO)CCO)CC[C@@H]12 (some centres undefined)	14%	.
CCCCc1cc2c(cn1)C(=O)C(C)(OC(C)=O)C(=O)C2 (centres undefined)	11%	.
Cn1c(=O)c(-c2ccccc2)nc2cnc(Oc3ccccc3)nc21	-4%	.
COc1ccc(C(=O)Nc2cccc(C)c2)cc1S(=O)(=O)N1CCOCC1	35%[38.3 µM]	-4
COc1ccc(CNc2nc(-c3cccc(C#N)c3)nc3ccccc23)c(OC)c1	12%	.
CCOC(=O)CCc1c(C)nc2cc(-c3ccccc3OC)[nH]n2c1=O	22%[38.3 µM]	-7
O=S(c1ccccc1)c1ccc2nnnn2n1 (centres undefined)	.	13
O=C(c1ccc(Cl)cc1)c1nnc(-c2ccncc2)o1	10µM*	-3
CCn1c(C)c(CCC(=O)O)c(=O)n2nc(-c3ccccc3OC)cc12	10µM*	?
Cc1sc(NC(=S)NC(=O)CCc2ccccc2)c(C(N)=O)c1C	11µM*	.
Cn1c(C(=O)NCC2CCCO2)cc2c(=O)n3ccccc3nc21 (centres undefined)	8.9µM*	-5
COc1ccc2[nH]c(=O)c(CN(C)C(=O)C3CCCCC3)cc2c1	28µM*	-6
Clc1ccc(N2CCN(c3ncnc4c3oc3ccccc34)CC2)cc1	10µM*	-22
COc1ccc(S(=O)(=O)Nc2ccccc2SC)cc1C	11µM*	4
SMILES	IMPase Li inh	IMPase cell inh
NCC1CCCCC1CC(=O)O (centres undefined)	17%	.
COC(=O)c1ccc(C(=O)OC)c(NC(=O)COC(=O)c2ccccc2OC)c1	11µM*	.
Cc1n[nH]c(C)c1N1C(=O)c2cccc3cc(Br)cc(c23)C1=O	-17%[38.3 µM]	-26
CCCCCC(O)/C=C/C=O (centres undefined)	-2%	.
CN(C)CCCN1C(=O)C(=O)/C(=C(/O)c2ccc(OCc3ccccc3)cc2)C1c1cccnc1 (centres undefined)	12%[38.3 µM]	5
CCOc1ccc(C(CC(=O)O)NC(=O)c2sc3ccccc3c2Cl)cc1 (centres undefined)	8.9µM*	-29
CC1CCN(C(=O)CSc2nc3ccccc3s2)CC1	-6%[38.3 µM]	12
O=C(Nc1ccc(Cl)c(S(=O)(=O)N2CCOCC2)c1)c1cc(-c2ccccn2)nc2ccccc12	4%	.
CS(=O)(=O)c1ccc(SCC(=O)NC2CCS(=O)(=O)C2)c([N+](=O)[O-])c1 (centres undefined)	-5%	.
CC(C)CN1CCC2(CC1)CCN(C(=O)c1cc(C(F)(F)F)cc(C(F)(F)F)c1)CC2	27%	.
Cc1cc(=O)oc2cc(OC(=O)CCN3C(=O)c4ccccc4C3=O)ccc12	8.9µM*	-21
Cc1cc(N2C(=O)C(O)=C(C(=O)c3ccco3)C2c2ccc(O)cc2)no1 (centres undefined)	?	-18
CC(=O)Cn1ncc(Br)c(Br)c1=O	-21%	.
CSc1ccccc1-c1n[nH]c(=S)o1	10µM*	.
COc1ccc(Nc2nnc(-c3ccc(C)c(S(=O)(=O)N4CCOCC4)c3)c3ccccc23)cc1	.	-2
COc1ccc(OC)c(-c2c3c([nH]c(=S)c2C#N)CCCC3)c1	-8%	.
COc1ccc(Cl)cc1C1CC(=O)Nc2cc3c(cc21)OCCO3 (centres undefined)	.	5
COc1ccc(/C(O)=C2/C(=O)C(=O)N(Cc3cccnc3)C2c2ccccn2)cc1 (centres undefined)	-20%	-15
CCOC(=O)c1sc2nc(COC(=O)c3c(F)cccc3F)[nH]c(=O)c2c1C	-2%	.
O=C(c1ccco1)N1CCC[C@@]2(CCN(C(c3ccccc3)c3ccccc3)C2)C1	19%	.
COC(=O)c1sc(NC(=O)c2c(OC)cccc2OC)c(C#N)c1C	11µM*	.
Cc1ccc(-c2c(C(=O)Nc3ccccc3C)c(C)[nH]c(=S)c2C#N)o1	11µM*	.
COc1ccc(-c2c3c([nH]c(=S)c2C#N)CCC3)cc1	7.9µM*	?
CSc1nc(N)nc(SCC(=O)c2ccccc2)c1C#N	18%[38.3 µM]	6
COC(=O)c1ccc(C=O)cc1	-14%	.
SMILES	IMPase Li inh	IMPase cell inh
O=C(Cc1ccccc1)Nc1sc2c(c1C(=O)Nc1ccccc1Cl)CCC2	.	-5
N#CCCn1c(=O)c(-c2ccc(F)cc2)nc2cnc(OCc3ccccc3)nc21	-15%	.
CCCCOc1ccc(/C(O)=C2/C(=O)C(=O)N(Cc3cccnc3)C2c2ccncc2)c(C)c1 (centres undefined)	10µM*	.
COC(=O)C1=C(C(=O)OC)[C@@H]2N(C)c3ccc(OC)cc3[C@@]23C[C@@H](C(=O)OC)N(C(C)=O)C3=N1	14%	.
CCCCCC[C@@H]([C@H](C)O)n1cnc2c(N)ncnc21	.	3
CC(C)C(OC(=O)c1cccs1)C(=O)NCc1ccc2c(c1)OCO2 (centres undefined)	10%	.
COc1ccc(S(=O)(=O)Nc2ccc(F)c(F)c2)cc1Cl	7%	-4
Cc1cc(OCC(C)C)ccc1/C(O)=C1/C(=O)C(=O)N(Cc2cccnc2)C1c1ccncc1 (centres undefined)	4.5µM*	?
COC(=O)c1ccc(SCC(=O)NC2CCCCC2)c([N+](=O)[O-])c1	11µM*	?
O=c1cnc2cnc(Oc3ccccc3)nc2n1Cc1cccs1	19%	.
CCCCn1c(-c2cc(Cl)ccc2OC)n[nH]c1=S	-9%[38.3 µM]	-11
CNC(=O)c1ccccc1	9%	.
O=C(Nc1cccc(F)c1)N1CC[C@@]2(CCCN(C(=O)c3cc(C(F)(F)F)cc(C(F)(F)F)c3)C2)C1	3%	.
CC1(C)Cc2ccccc2-c2nc3n(c(=O)c21)CCS3	7%	.
